# For part of these data: Results with a measured potency or affinity are listed apart.
# Key:
# [1] = test system: Staphylococcus aureus; assay: Antibacterial activity against Staphylococcus aureus MRSA ATCC 43300 (CO-ADD:GP_020); MIC in CAMBH media using NBS plates, by Resazurin F(560/590); format: functional; settings: Concentration 20 uM, ASSAY_TEST Inhibition of Bacterial Growth, detection method Resazurin, Fluorescence (ex560/em590), MEDIA CAMHB, plate type 384well, CORNING #3640, time 18 hr
# [2] = test system: Acinetobacter baumannii; assay: Antibacterial activity against Acinetobacter baumannii ATCC 19606 (CO-ADD:GN_034); MIC in CAMBH media using NBS plates, by Resazurin F(560/590); format: functional; settings: Concentration 20 uM, ASSAY_TEST Inhibition of Bacterial Growth, detection method Resazurin, Fluorescence (ex560/em590), MEDIA CAMHB, plate type 384well, CORNING #3640, time 18 hr
# [3] = test system: Escherichia coli; assay: Antibacterial activity against Escherichia coli ATCC 25922 (CO-ADD:GN_001); MIC in CAMBH media using NBS plates, by Resazurin F(560/590); format: functional; settings: Concentration 20 uM, ASSAY_TEST Inhibition of Bacterial Growth, detection method Resazurin, Fluorescence (ex560/em590), MEDIA CAMHB, plate type 384well, CORNING #3640, time 18 hr
# [4] = test system: Klebsiella pneumoniae; settings: Concentration 20 uM; ASSAY_TEST Inhibition of Bacterial Growth; detection method Absorption (OD600); MEDIA CAMHB; plate type 384well; NBS; CORNING #3640; time 18 hr
# [5] = test system: Candida albicans; settings: 20 µM
# [6] = test system: Cryptococcus neoformans; settings: Concentration 20 uM; ASSAY_TEST Inhibition of Fungal Growth; detection method Resazurin; Absorption (OD600-OD570); plate type 384well; NBS; CORNING #3640
Structure (SMILES),Inhibition [1],Inhibition [2],Inhibition [3],Inhibition [4],Inhibition [5],Inhibition [6]
CC(C)(NC(=O)c1cc(Cl)c2ccccc2c1O)C(=O)O,9.7%,5.56%,13.46%,19.28%,5.1%,0.69%
Cn1c(=O)c2nc(COc3ccc(C(C)(C)C)cc3)[nH]c2n(C)c1=O,-1.06%,-14.84%,1.91%,9.47%,3.68%,-17.46%
Cc1csc(NC(=O)c2ccc(C(=O)Nc3nc(C)cs3)cc2)n1,-1.48%,17.46%,2.37%,21.27%,-0.71%,-1.68%
COc1cc(NC(C)=O)c2ncccc2c1NC(C)=O,3.21%,8.89%,-13.22%,18.39%,5.47%,12.48%
Cc1nc(NCc2ccccc2)c2cc[nH]c2n1 [ROLODINE],-1.89%,-12.81%,4.8%,9.06%,2.35%,-8.43%
CS/C(=C\c1ccc(C(=O)c2ccc(C)cc2)n1C)[S+](C)[O-] (stereo not given),7.5%,7.53%,1.09%,18.35%,3.75%,1.32%
O=C1c2ccccc2C(=Cc2cccnc2)c2ccccc21,8.79%,-7.39%,6.86%,10.23%,9.01%,-9.38%
Cc1cc(NC(=O)c2ccccc2)nc(C)n1,8.84%,-8.03%,12.79%,3.38%,0.88%,-15.88%
Cn1cnc([N+](=O)[O-])c1N=C(N)N,-12.1%,-2.18%,11.15%,7.43%,-4.73%,1.78%
Cc1cc2c3ccccc3ncn2n1,14.33%,-9.67%,5.54%,9.54%,5.02%,-5.91%
Cn1c(=O)c2c(nc(Oc3ccccc3)n2C)n(C)c1=O,7.55%,11.19%,-2.76%,19.27%,7.25%,-3.63%
C1COCCN1.O=C(O)C(C=C(Cl)Cl)N1CCOCC1 (stereo not given),15.53%,-4.57%,-1.54%,22.22%,3.18%,-2.22%
C#CC1(N2CCCCC2)CCCCC1,17.84%,-17.5%,12.63%,-1.14%,-1.65%,-12.88%
O=C(c1ccccc1)c1ccccc1C(=O)c1ccccc1,16.85%,12.71%,4.94%,16.03%,2.49%,-5.73%
NNC(=O)CNc1cccc(Br)c1,11.03%,1.39%,7.55%,8.17%,1.56%,-4.46%
N#C/N=C/N1CC=C(c2ccc(Cl)cc2)CC1,11.33%,10.12%,1.23%,20.23%,8.73%,-3.92%
CCCSc1nc2c(c(=O)n(C)c(=O)n2C)n1C,3.15%,-8.65%,0.8%,7.42%,2.63%,-7.02%
COc1ccc(-c2cc(-c3ccccc3)c(-c3ccccc3)nn2)cc1,-3.16%,8.32%,6.8%,-1.34%,2.55%,-12.46%
CCOP(=O)(OCC)/C(C#N)=C/c1c[nH]c2ccccc12,16.69%,9.53%,-1.43%,13.34%,-0.38%,-5.67%
CCCNC(=O)c1ccc(Cl)cc1Cl,12.41%,-15.87%,4.4%,8.05%,0.63%,-4.71%
O=C(c1ccccc1)C1C(c2ccccc2)C1[N+](=O)[O-] (stereo not given),0.24%,5.31%,-7.09%,8.34%,7.18%,-2.68%
CCN1CCC(Nc2ccnc3cc(Cl)ccc23)CC1,11.96%,-0.07%,-4.98%,16.53%,2.51%,-6.53%
Clc1ccccc1/C=C/c1ccnc2ccccc12,12.2%,3.17%,1.57%,12.59%,30.4%,-3.47%
O=C1NC(=O)C2(CCc3ccccc32)N1 (stereo not given),-0.71%,-7.84%,5.32%,9.04%,4.28%,0.2%
Cc1cccc(C)c1NC(=O)Nc1ccc(S(N)(=O)=O)cc1,-3.68%,5.47%,8.39%,5.63%,0.87%,-12.09%

Structure (SMILES),Inhibition [1],Inhibition [2],Inhibition [3],Inhibition [4],Inhibition [5],Inhibition [6]
CC(C)c1nc2c(=O)n(C)c(=O)n(C)c2[nH]1,10.47%,-19.52%,12.69%,-1.01%,-1.8%,-13.14%
N#CC1=C(Nc2ccccc2Cl)SC(c2ccccc2O)NC1=O (stereo not given),1.74%,-8.74%,4.44%,12.14%,4.82%,-3.28%
Cc1cc(NC(=O)Nc2cc(F)ccc2F)no1,-1.77%,-0.21%,10.41%,7.53%,2.67%,-5.29%
COc1cc(OC)c2c(=O)cc(-c3cccnc3)oc2c1,13.2%,11.57%,-0.96%,9.22%,2.37%,-8.93%
c1ccc(-n2ncc3cccnc32)cc1,6.65%,-2.45%,7.04%,9.31%,-0.36%,-9.65%
Cc1c(Cc2ccccc2)[n+]([O-])c2ccccc2[n+]1[O-],19.3%,-9.71%,20.29%,-6.69%,-1.35%,-12.82%
O=C(Oc1ccccc1)c1cccc2cccc(C(=O)Oc3ccccc3)c12,17.84%,0.5%,-0.78%,14.06%,7.13%,-3.03%
CCC(CNc1cc(OC)cc2cccnc12)NC1CCCCC1 (stereo not given),4.02%,11.06%,4.95%,14.97%,-0.36%,-7.8%
O=C(O)c1cc(N2C(=O)C=CC2=O)cc(N2C(=O)C=CC2=O)c1,-1.11%,-6.34%,5.17%,6.14%,5.6%,-4%
CC1(CN2CCCC2)CCC(NC(=O)C(c2ccccc2)c2ccccc2)C(C)(C)O1 (stereo not given),23.4%,6.65%,12.21%,18.43%,0.1%,-5.78%
C1=Cc2ccccc2Nc2ccccc21 [IMINOSTILBENE],-1.85%,-14.24%,12.01%,3.59%,3.51%,-15.72%
CN1CCN(C(=O)/C=C/c2ccc([N+](=O)[O-])o2)CC1,14.1%,5.92%,-7.59%,6.31%,3.54%,10.04%
Cc1ccc(/N=N/c2ccc(C)cc2NC(=O)Nc2ccccc2F)cc1,3.8%,6.73%,1.93%,9.05%,6.78%,3.6%
O=C(C(Cl)Cl)N1CC2CCC(CC2)C1,-8.6%,7.03%,-13.8%,1.03%,-0.88%,23.84%
CN(C)c1ccc(/C=C2/C=C(c3ccc4c(c3)CCCC4)OC2=O)cc1,19.91%,-7.24%,16.55%,6.65%,4.35%,1.53%
Nc1cc2c3c(cccc3c1)C(=O)N(CCN1CCCC1)C2=O,23.19%,9.76%,2.48%,19.29%,-1.62%,-3.61%
Clc1cc2c(nn1)Nc1ccccc1S2,-2.08%,9.37%,10.31%,10.14%,0.32%,-16.64%
O=C(O)c1ccc2c(c1Sc1ccccc1)C(=O)c1ccccc1C2=O,-2.35%,11.62%,-1.12%,2.65%,1.7%,-3.15%
C#C[C@]1(O)CC[C@H]2[C@@H]3CCC4=Cc5oncc5C[C@]4(C)[C@H]3CC[C@@]21C [DANAZOL],-10.91%,2.93%,12.68%,6.03%,0.72%,-10.04%
Cn1ncc2c(Sc3ccc(Cl)cc3)ncnc21,-1.32%,15.79%,-1.92%,2.06%,4.47%,-10.69%
Nc1ccc(SCc2nc3cccc4c3n2CCC4)cc1,3.62%,-8.53%,10.5%,16.5%,-0.32%,-14.91%
COCC(O)Cn1ccnc1[N+](=O)[O-] (stereo not given) [MISONIDAZOLE],-3.32%,6.49%,6.97%,11.9%,1.35%,-12.64%
Cc1c(Cl)cccc1Nc1ncccc1C(=O)OCC(O)CO (stereo not given) [CLONIXERIL],16.87%,6.56%,-0.19%,9.09%,-1.76%,-6.15%
CC(=O)Nc1ccc(S(=O)(=O)N=S(C)C)cc1,11.09%,5.41%,5.54%,15.05%,3.87%,-12.86%
Br.C=CC1CN2CCC1CC2C(O)c1ccnc2ccc(OC)cc12 (stereo not given),-3.41%,0.49%,16.29%,15.08%,-0.01%,7.91%

# Source: ChEMBL document CHEMBL4296182, “CO-ADD screening of NIH NCI Diversity Set V”
